Columns and labels:
Experiment in all cases: DAPPL (digital affinity profiling via proximity ligation, sequencing); 10 mM Tris-HCl pH 7.5, 50 mM NaCl, 1 mM DTT, 4% glycerol, room temperature, 30 min; GST-TFs on glutathione beads, 16-mer random dsDNA library, 0.1% formaldehyde crosslink after washing; high values mean tight binding
[1] = target: T1, FEV (Homo sapiens, UniProt Q99581 1-238); details: protein: recombinant; tags: N-terminal GST; dsDNA, one strand shown
T1 sequence: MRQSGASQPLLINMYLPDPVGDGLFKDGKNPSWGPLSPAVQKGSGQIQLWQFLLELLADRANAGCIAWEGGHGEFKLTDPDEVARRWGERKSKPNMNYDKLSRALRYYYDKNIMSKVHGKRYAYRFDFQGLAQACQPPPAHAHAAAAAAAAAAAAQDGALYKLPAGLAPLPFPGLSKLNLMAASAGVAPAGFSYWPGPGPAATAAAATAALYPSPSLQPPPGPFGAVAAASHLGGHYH
Procedure, shortened: (§1)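 Binding signal is each hexamer's read frequency for a factor divided by its frequency in the tag-only sample. The factors were GST-fused human transcription factors from yeast, captured on glutathione beads, DNA-barcoded and pooled with that sample. Pools were incubated with 200 nmole of a random double-stranded 16-mer DNA library in Tris/NaCl/DTT/glycerol buffer at room temperature for 30 min, then washed, crosslinked with 0.1% formaldehyde, proximity-ligated with BsaI/T4 ligase (1 h, 37 °C), PCR-amplified and sequenced on an Illumina NextSeq500.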

[2] = target: ETV5 (Homo sapiens, UniProt P41161 1-510); details: protein: recombinant; tags: N-terminal GST; dsDNA, one strand shown
Sequence of ETV5 (P41161 whole entry): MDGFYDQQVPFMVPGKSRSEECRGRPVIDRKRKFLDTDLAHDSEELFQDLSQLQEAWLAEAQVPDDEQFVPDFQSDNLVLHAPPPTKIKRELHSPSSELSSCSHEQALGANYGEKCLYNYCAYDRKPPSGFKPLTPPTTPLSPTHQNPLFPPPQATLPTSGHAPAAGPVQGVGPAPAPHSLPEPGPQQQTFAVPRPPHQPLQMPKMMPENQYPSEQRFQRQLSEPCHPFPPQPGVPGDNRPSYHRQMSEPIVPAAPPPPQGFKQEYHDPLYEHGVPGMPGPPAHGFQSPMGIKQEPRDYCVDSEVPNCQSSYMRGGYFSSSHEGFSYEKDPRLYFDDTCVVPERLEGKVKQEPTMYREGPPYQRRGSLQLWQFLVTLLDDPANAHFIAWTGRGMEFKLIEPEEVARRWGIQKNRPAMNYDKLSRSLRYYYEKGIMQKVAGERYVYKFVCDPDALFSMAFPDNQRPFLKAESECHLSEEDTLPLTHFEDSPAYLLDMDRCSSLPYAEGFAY
Procedure, shortened: as §1

[3] = target: HSF1 (Homo sapiens, UniProt Q00613 1-529); details: protein: recombinant; tags: N-terminal GST; chain copies: 3; dsDNA, one strand shown
Sequence of HSF1 (Q00613 whole entry): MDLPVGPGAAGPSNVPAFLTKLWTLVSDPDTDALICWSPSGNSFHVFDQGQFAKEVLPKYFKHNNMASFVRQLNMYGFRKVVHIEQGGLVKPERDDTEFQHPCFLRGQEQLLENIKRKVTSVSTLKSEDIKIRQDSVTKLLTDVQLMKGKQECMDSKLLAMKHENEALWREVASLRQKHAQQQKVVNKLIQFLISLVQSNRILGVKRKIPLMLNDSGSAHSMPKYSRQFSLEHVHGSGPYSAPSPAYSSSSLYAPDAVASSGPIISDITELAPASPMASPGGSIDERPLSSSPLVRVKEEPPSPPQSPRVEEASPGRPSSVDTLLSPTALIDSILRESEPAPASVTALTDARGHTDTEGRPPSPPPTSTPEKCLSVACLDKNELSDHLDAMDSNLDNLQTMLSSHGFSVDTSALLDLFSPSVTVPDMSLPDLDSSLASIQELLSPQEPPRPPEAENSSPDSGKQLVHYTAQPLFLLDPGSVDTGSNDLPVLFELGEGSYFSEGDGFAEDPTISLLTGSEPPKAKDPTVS
Procedure, shortened: as §1

[4] = target: T2, SPIC (Homo sapiens, UniProt Q8N5J4 1-248); details: protein: recombinant; tags: N-terminal GST; dsDNA, one strand shown
T2 sequence: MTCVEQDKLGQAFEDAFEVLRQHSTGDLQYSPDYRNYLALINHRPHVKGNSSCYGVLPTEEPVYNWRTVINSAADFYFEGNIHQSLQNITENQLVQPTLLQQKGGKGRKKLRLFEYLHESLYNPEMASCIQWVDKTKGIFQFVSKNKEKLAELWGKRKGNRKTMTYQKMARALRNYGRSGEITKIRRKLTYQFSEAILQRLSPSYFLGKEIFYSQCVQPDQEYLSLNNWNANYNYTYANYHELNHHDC
Procedure, shortened: as §1

[5] = target: ELF4 (Homo sapiens, UniProt Q99607 1-663); details: protein: recombinant; tags: N-terminal GST; dsDNA, one strand shown
Sequence of ELF4 (Q99607 whole entry): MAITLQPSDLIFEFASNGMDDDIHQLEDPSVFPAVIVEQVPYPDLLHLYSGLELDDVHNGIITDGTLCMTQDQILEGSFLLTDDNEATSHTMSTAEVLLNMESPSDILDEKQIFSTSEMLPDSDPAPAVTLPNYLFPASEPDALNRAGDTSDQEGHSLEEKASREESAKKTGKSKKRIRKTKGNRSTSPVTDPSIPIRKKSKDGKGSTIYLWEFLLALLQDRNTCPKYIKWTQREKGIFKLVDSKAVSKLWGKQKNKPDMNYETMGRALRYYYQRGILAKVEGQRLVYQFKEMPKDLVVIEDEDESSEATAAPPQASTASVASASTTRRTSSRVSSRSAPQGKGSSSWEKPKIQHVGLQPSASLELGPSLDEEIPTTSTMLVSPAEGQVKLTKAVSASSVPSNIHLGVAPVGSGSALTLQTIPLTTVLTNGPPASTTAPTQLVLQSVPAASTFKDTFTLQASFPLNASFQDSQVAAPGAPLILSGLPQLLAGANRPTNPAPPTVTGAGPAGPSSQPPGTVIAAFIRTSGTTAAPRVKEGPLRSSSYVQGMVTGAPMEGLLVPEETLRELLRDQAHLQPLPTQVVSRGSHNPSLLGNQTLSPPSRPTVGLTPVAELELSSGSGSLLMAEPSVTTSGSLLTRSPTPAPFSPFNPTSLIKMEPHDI
Procedure, shortened: as §1

[6] = target: T3, ELK4 (Homo sapiens, UniProt P28324-2 1-405); details: protein: recombinant; tags: N-terminal GST; dsDNA, one strand shown
T3 sequence: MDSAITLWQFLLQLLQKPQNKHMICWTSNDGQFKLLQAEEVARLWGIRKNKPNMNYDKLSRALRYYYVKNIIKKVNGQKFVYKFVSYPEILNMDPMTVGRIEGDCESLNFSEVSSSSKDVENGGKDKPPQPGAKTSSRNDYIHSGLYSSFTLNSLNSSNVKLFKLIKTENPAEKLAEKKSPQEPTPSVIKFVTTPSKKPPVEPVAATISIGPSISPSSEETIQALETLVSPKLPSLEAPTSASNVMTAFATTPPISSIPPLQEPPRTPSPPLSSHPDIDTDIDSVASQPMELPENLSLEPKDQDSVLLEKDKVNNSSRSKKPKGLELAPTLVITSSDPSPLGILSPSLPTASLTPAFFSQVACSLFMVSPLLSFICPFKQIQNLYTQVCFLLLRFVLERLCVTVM
Procedure, shortened: as §1

[7] = target: T4, ETV2 (Homo sapiens, UniProt O00321 1-342); details: protein: recombinant; tags: N-terminal GST; dsDNA, one strand shown
T4 sequence: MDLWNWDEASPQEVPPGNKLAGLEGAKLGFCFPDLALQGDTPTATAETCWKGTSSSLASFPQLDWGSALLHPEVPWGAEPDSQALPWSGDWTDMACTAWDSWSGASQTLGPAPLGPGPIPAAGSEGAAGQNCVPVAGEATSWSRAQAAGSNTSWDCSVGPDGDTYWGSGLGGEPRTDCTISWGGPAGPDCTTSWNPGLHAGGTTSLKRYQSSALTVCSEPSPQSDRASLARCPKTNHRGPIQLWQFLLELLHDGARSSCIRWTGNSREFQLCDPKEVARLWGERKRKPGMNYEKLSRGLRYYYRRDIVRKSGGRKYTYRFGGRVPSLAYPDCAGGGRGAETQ
Procedure, shortened: as §1

[8] = target: T5, ELF3 (Homo sapiens, UniProt P78545 1-371); details: protein: recombinant; tags: N-terminal GST; dsDNA, one strand shown
T5 sequence: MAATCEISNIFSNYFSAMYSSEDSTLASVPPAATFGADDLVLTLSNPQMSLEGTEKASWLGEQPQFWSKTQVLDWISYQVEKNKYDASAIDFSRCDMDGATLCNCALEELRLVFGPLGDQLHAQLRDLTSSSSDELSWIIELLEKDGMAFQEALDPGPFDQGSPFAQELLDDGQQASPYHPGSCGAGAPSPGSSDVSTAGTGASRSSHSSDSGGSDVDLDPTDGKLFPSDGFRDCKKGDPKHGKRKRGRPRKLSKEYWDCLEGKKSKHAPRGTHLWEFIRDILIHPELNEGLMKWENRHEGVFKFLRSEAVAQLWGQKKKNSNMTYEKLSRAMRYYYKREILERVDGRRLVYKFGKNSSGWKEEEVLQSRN
Procedure, shortened: as §1

[9] = target: CRX (Homo sapiens, UniProt O43186 1-299); details: protein: recombinant; tags: N-terminal GST; dsDNA, one strand shown
Sequence of CRX (O43186 whole entry): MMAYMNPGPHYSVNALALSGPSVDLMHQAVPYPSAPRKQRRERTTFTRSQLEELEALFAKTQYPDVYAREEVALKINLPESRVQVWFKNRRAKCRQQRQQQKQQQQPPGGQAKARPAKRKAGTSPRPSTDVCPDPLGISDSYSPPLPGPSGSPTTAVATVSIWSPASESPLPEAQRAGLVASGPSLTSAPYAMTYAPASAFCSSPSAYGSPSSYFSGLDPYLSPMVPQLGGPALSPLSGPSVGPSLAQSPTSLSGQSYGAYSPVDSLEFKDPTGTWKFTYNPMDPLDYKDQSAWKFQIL
Procedure, shortened: as §1

[10] = target: ETV1 (Homo sapiens, UniProt P50549 1-477); details: protein: recombinant; tags: N-terminal GST; dsDNA, one strand shown
Sequence of ETV1 (P50549 whole entry): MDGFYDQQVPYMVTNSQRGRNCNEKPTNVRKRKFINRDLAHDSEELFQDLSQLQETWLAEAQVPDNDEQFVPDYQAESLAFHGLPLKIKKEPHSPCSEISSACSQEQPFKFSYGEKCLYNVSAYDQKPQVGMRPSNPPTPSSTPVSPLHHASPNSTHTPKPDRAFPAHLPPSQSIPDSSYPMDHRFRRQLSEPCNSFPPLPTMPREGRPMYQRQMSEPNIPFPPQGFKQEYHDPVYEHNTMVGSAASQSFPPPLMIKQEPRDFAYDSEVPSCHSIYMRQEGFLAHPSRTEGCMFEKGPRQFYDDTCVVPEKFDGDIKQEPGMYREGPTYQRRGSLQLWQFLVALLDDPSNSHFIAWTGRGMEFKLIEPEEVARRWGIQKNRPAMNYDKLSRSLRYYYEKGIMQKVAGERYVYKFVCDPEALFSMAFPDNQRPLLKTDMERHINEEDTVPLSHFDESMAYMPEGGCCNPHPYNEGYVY
Procedure, shortened: as §1

Row | Sequence | binding signal [1] | binding signal [2] | binding signal [3] | binding signal [4] | binding signal [5] | binding signal [6] | binding signal [7] | binding signal [8] | binding signal [9] | binding signal [10]
1 | ATGGAA | 1.16 fold enrichment (6-mer frequency, TF over GST control) | 1.16 fold enrichment (6-mer frequency, TF over GST control) | 1.86 fold enrichment (6-mer frequency, TF over GST control) | 1.22 fold enrichment (6-mer frequency, TF over GST control) | 1.19 fold enrichment (6-mer frequency, TF over GST control) | 1.13 fold enrichment (6-mer frequency, TF over GST control) | 1.26 fold enrichment (6-mer frequency, TF over GST control) | 1.16 fold enrichment (6-mer frequency, TF over GST control) | 1.22 fold enrichment (6-mer frequency, TF over GST control) | 1.24 fold enrichment (6-mer frequency, TF over GST control)
2 | CCCTCT | 1.35 fold enrichment (6-mer frequency, TF over GST control) | 1.33 fold enrichment (6-mer frequency, TF over GST control) | 1.29 fold enrichment (6-mer frequency, TF over GST control) | 1.14 fold enrichment (6-mer frequency, TF over GST control) | 1.46 fold enrichment (6-mer frequency, TF over GST control) | 1.6 fold enrichment (6-mer frequency, TF over GST control) | 1.32 fold enrichment (6-mer frequency, TF over GST control) | 1.34 fold enrichment (6-mer frequency, TF over GST control) | 1.36 fold enrichment (6-mer frequency, TF over GST control) | 1.25 fold enrichment (6-mer frequency, TF over GST control)
3 | TCCCGT | 1.3 fold enrichment (6-mer frequency, TF over GST control) | 1.38 fold enrichment (6-mer frequency, TF over GST control) | 1.35 fold enrichment (6-mer frequency, TF over GST control) | 1.28 fold enrichment (6-mer frequency, TF over GST control) | 1.23 fold enrichment (6-mer frequency, TF over GST control) | 1.41 fold enrichment (6-mer frequency, TF over GST control) | 1.29 fold enrichment (6-mer frequency, TF over GST control) | 1.37 fold enrichment (6-mer frequency, TF over GST control) | 1.18 fold enrichment (6-mer frequency, TF over GST control) | 1.3 fold enrichment (6-mer frequency, TF over GST control)
4 | ATCCCA | 1.14 fold enrichment (6-mer frequency, TF over GST control) | 1.11 fold enrichment (6-mer frequency, TF over GST control) | 1.34 fold enrichment (6-mer frequency, TF over GST control) | 1.07 fold enrichment (6-mer frequency, TF over GST control) | 1.1 fold enrichment (6-mer frequency, TF over GST control) | 1.13 fold enrichment (6-mer frequency, TF over GST control) | 1.14 fold enrichment (6-mer frequency, TF over GST control) | 1.23 fold enrichment (6-mer frequency, TF over GST control) | 1.69 fold enrichment (6-mer frequency, TF over GST control) | 1.09 fold enrichment (6-mer frequency, TF over GST control)
5 | CGACTT | 2 fold enrichment (6-mer frequency, TF over GST control) | 1.65 fold enrichment (6-mer frequency, TF over GST control) | 1.57 fold enrichment (6-mer frequency, TF over GST control) | 1.65 fold enrichment (6-mer frequency, TF over GST control) | 1.69 fold enrichment (6-mer frequency, TF over GST control) | 1.97 fold enrichment (6-mer frequency, TF over GST control) | 1.72 fold enrichment (6-mer frequency, TF over GST control) | 1.7 fold enrichment (6-mer frequency, TF over GST control) | 1.74 fold enrichment (6-mer frequency, TF over GST control) | 1.72 fold enrichment (6-mer frequency, TF over GST control)
6 | ATGATC | 1.14 fold enrichment (6-mer frequency, TF over GST control) | 1.24 fold enrichment (6-mer frequency, TF over GST control) | 1.59 fold enrichment (6-mer frequency, TF over GST control) | 1.38 fold enrichment (6-mer frequency, TF over GST control) | 1.21 fold enrichment (6-mer frequency, TF over GST control) | 1.16 fold enrichment (6-mer frequency, TF over GST control) | 1.15 fold enrichment (6-mer frequency, TF over GST control) | 1.19 fold enrichment (6-mer frequency, TF over GST control) | 1.74 fold enrichment (6-mer frequency, TF over GST control) | 1.1 fold enrichment (6-mer frequency, TF over GST control)
7 | ATGATT | 1.15 fold enrichment (6-mer frequency, TF over GST control) | 1.18 fold enrichment (6-mer frequency, TF over GST control) | 1.33 fold enrichment (6-mer frequency, TF over GST control) | 1.17 fold enrichment (6-mer frequency, TF over GST control) | 1.12 fold enrichment (6-mer frequency, TF over GST control) | 1.21 fold enrichment (6-mer frequency, TF over GST control) | 1.26 fold enrichment (6-mer frequency, TF over GST control) | 1.12 fold enrichment (6-mer frequency, TF over GST control) | 1.58 fold enrichment (6-mer frequency, TF over GST control) | 1.19 fold enrichment (6-mer frequency, TF over GST control)
